# Assay results: PubChem BioAssay AID1159580 (chemical genetic matrix, 2015)
# The whole screen tested about 5,500 compounds, of which about 2,000 (36%) were called active. About 18% were inconclusive and are not listed. Some of the results follow. A number with no mark means an inactive call. No stated cut-off is given here; in the data, active means normalized growth mostly below about 0.91 (no sharp cut-off); inconclusive means no clear call, values can overlap the other calls; inactive means mostly above about 0.92.
# Experiment: chemical genetic growth profiling, strain panel (AID 1159580);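 further: tested at 20 µM; growth read once vehicle control cultures reached saturation at 30 °C; 1 = growth at the plate median or of vehicle wells; lower values mean less growth of the strain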
# Details: S. cerevisiae deletion strains, growth OD
smiles,measurement,setting,value
CN(CCC(N)CC(=O)N[C@H]1C=CC(n2ccc(N)nc2=O)O[C@@H]1C(=O)O)C(=N)N (some centres not stated),normalized growth,"locus YAL021C, strain ccr4, active compounds read low",0.406 (active)
same,normalized growth,"locus YAL026C, strain drs2, active compounds read low",0.953
same,normalized growth,"locus YAL030W, strain snc1, active compounds read low",0.93
same,normalized growth,"locus YBL061C, strain skt5, active compounds read low",0.938
same,normalized growth,"locus YBR009C, strain hhf1, active compounds read low",0.895 (active)
same,normalized growth,"locus YBR023C, strain chs3, active compounds read low",0.944
same,normalized growth,"locus YBR171W, strain sec66, active compounds read low",0.963
same,normalized growth,"locus YBR231C, strain swc5, active compounds read low",0.976
same,normalized growth,"locus YBR279W, strain paf1, active compounds read low",0.916 (active)
same,normalized growth,"locus YCL011C, strain gbp2, active compounds read low",0.935
same,normalized growth,"locus YCL016C, strain dcc1, active compounds read low",0.947
same,normalized growth,"locus YCL061C, strain MRC1, active compounds read low",0.899 (active)
same,normalized growth,"locus YCL069W, strain vba3, active compounds read low",0.942
same,normalized growth,"locus YCR088W, strain abp1, active compounds read low",0.962
same,normalized growth,"locus YDL005C, strain med2, active compounds read low",0.111 (active)
same,normalized growth,"locus YDL040C, strain nat1, active compounds read low",0.983
same,normalized growth,"locus YDR001C, strain nth1, active compounds read low",0.965
same,normalized growth,"locus YDR069C, strain doa4, active compounds read low",0.494 (active)
same,normalized growth,"locus YDR137W, strain rgp1, active compounds read low",0.852
same,normalized growth,"locus YDR159W, strain sac3, active compounds read low",0.659 (active)
same,normalized growth,"locus YDR195W, strain ref2",0.603 (active)
same,normalized growth,"locus YDR297W, strain sur2, active compounds read low",0.941
same,normalized growth,"locus YDR334W, strain swr1, active compounds read low",0.917
same,normalized growth,"locus YDR335W, strain msn5, active compounds read low",0.626 (active)
same,normalized growth,"locus YDR392W, strain spt3, active compounds read low",0.262 (active)
same,normalized growth,"locus YEL003W, strain gim4, active compounds read low",0.919
same,normalized growth,"locus YEL037C, strain rad23, active compounds read low",0.963
same,normalized growth,"locus YEL061C, strain CIN8 (second series), active compounds read low",0.952
same,normalized growth,"locus YER015W, strain faa2, active compounds read low",0.917 (active)
same,normalized growth,"locus YER016W, strain bim1, active compounds read low",0.976
same,normalized growth,"locus YER111C, strain swi4, active compounds read low",0.793 (active)
same,normalized growth,"locus YER155C, strain BEM2 (second series), active compounds read low",0.826 (active)
same,normalized growth,"locus YFR010W, strain ubp6, active compounds read low",0.725 (active)
same,normalized growth,"locus YGL167C, strain pmr1, active compounds read low",0.998
same,normalized growth,"locus YGL173C, strain kem1, active compounds read low",0.124 (active)
same,normalized growth,"locus YGL227W, strain vid30, active compounds read low",0.98
same,normalized growth,"locus YGL240W, strain doc1, active compounds read low",0.31 (active)
same,normalized growth,"locus YGL253W, strain hxk2, active compounds read low",0.942
same,normalized growth,"locus YHR013C, strain ard1, active compounds read low",0.929
same,normalized growth,"locus YHR027C, strain rpn1, active compounds read low",0.814 (active)
same,normalized growth,"locus YHR030C, strain SLT2, active compounds read low",0.9
same,normalized growth,"locus YHR079C, strain IRE1, active compounds read low",0.924
same,normalized growth,"locus YHR142W, strain chs7, active compounds read low",0.846 (active)
same,normalized growth,"locus YJL092W, strain hpr5, active compounds read low",0.913 (active)
same,normalized growth,"locus YJL095W, strain BCK1 (second series), active compounds read low",0.891 (active)
same,normalized growth,"locus YJL095W, strain BCK1, active compounds read low",0.934
same,normalized growth,"locus YJL115W, strain asf1, active compounds read low",0.725 (active)
same,normalized growth,"locus YJL129C, strain trk1, active compounds read low",0.637 (active)
same,normalized growth,"locus YJL154C, strain vps35, active compounds read low",0.898 (active)
same,normalized growth,"locus YJL164C, strain tpk1, active compounds read low",0.888 (active)
same,normalized growth,"locus YJL166W, strain qcr8, active compounds read low",0.891 (active)
same,normalized growth,"locus YJL187C, strain SWE1, active compounds read low",0.872 (active)
same,normalized growth,"locus YJR066W, strain TOR1, active compounds read low",0.814 (active)
same,normalized growth,"locus YKL160W, strain elf1, active compounds read low",0.887 (active)
same,normalized growth,"locus YKR026C, strain gcn3, active compounds read low",0.965
same,normalized growth,"locus YKR091W, strain srl3, active compounds read low",0.986
same,normalized growth,"locus YLL001W, strain dnm1, active compounds read low",0.923
same,normalized growth,"locus YLL026W, active compounds read low",0.934
same,normalized growth,"locus YLL041C, strain sdh2, active compounds read low",0.946
same,normalized growth,"locus YLR027C, strain aat2, active compounds read low",0.872 (active)
same,normalized growth,"locus YLR113W, strain HOG1, active compounds read low",0.958
same,normalized growth,"locus YLR221C, strain rsa3, active compounds read low",0.871 (active)
same,normalized growth,"locus YLR258W, strain gsy2, active compounds read low",0.922
same,normalized growth,"locus YLR262C, strain YPT6 (second series), active compounds read low",0.904
same,normalized growth,"locus YLR320W, strain mms22, active compounds read low",0.957
same,normalized growth,"locus YLR342W, strain FKS1, active compounds read low",0.943
same,normalized growth,"locus YLR357W, strain rsc2, active compounds read low",0.31 (active)
same,normalized growth,"locus YLR370C, strain arc18, active compounds read low",0.478 (active)
same,normalized growth,"locus YLR384C, strain iki3, active compounds read low",0.692 (active)
same,normalized growth,"locus YML120C, strain ndi1, active compounds read low",0.888 (active)
same,normalized growth,"locus YMR058W, strain fet3, active compounds read low",0.885 (active)
same,normalized growth,"locus YMR125W, strain sto1, active compounds read low",0.686 (active)
same,normalized growth,"locus YMR129W, active compounds read low",0.949
same,normalized growth,"locus YMR205C, strain PFK2, active compounds read low",1
same,normalized growth,"locus YMR231W, strain pep5, active compounds read low",0.734 (active)
same,normalized growth,"locus YNL071W, strain lat1, active compounds read low",0.89 (active)
same,normalized growth,"locus YNL183C, strain NPR1, active compounds read low",0.881
same,normalized growth,"locus YNL209W, strain ssb2, active compounds read low",0.796 (active)
same,normalized growth,"locus YNL248C, strain rpa49, active compounds read low",0.73 (active)
same,normalized growth,"locus YNL322C, strain KRE1 (second series), active compounds read low",0.942
same,normalized growth,"locus YNR049C, strain mso1, active compounds read low",0.94
same,normalized growth,"locus YOR001W, strain rrp6, active compounds read low",0.793 (active)
same,normalized growth,"locus YOR070C, strain gyp1, active compounds read low",0.962
same,normalized growth,"locus YOR080W, strain dia2, active compounds read low",0.776 (active)
same,normalized growth,"locus YOR083W, strain WHI5, active compounds read low",0.923
same,normalized growth,"locus YOR106W, strain vam3, active compounds read low",0.699 (active)
same,normalized growth,"locus YOR231W, strain MKK1, active compounds read low",0.87
same,normalized growth,"locus YOR265W, strain rbl2, active compounds read low",0.966
same,normalized growth,"locus YOR270C, strain vph1, active compounds read low",0.781
same,normalized growth,"locus YOR290C, strain snf2, active compounds read low",0.875
same,normalized growth,"locus YPL051W, strain arl3, active compounds read low",0.869 (active)
same,normalized growth,"locus YPL078C, strain atp4, active compounds read low",0.826 (active)
same,normalized growth,"locus YPL106C, strain sse1, active compounds read low",0.356 (active)
same,normalized growth,"locus YPL240C, strain hsp82, active compounds read low",0.924 (active)
same,normalized growth,"locus YPL256C, strain CLN2, active compounds read low",0.901
Nc1ccn([C@@H]2O[C@H](CO)[C@@H](O)C2O)c(=O)n1 (some centres not stated),normalized growth,"locus YAL013W, strain DEP1, active compounds read low",0.982
same,normalized growth,"locus YAL040C, strain CLN3, active compounds read low",1.03
same,normalized growth,"locus YDR363W, strain ESC2, active compounds read low",0.981
same,normalized growth,"locus YER002W, strain NOP16, active compounds read low",1
same,normalized growth,"locus YNL128W, strain TEP1, active compounds read low",0.967
same,normalized growth,"locus YNL175C, strain NOP13, active compounds read low",0.987
same,normalized growth,"locus YNL197C, strain WHI3, active compounds read low",0.976
same,normalized growth,"locus YNL224C, strain SQS1, active compounds read low",0.983
same,normalized growth,"locus YNL322C, strain KRE1, active compounds read low",1
same,normalized growth,"locus YOR083W, strain WHI5 (second series), active compounds read low",1.05
same,normalized growth,"locus YPL055C, strain LGE1, active compounds read low",0.99
same,normalized growth,"locus YPL241C, strain CIN2, active compounds read low",0.996
